The source of these data is PubChem BioAssay AID602274 (Sanford-Burnham Center for Chemical Genomics, 2012).

Molecules are shown by their SMILES. The campaign covered roughly 360,000 compounds. About 160 (0.044%) were called active. The entries come from a sample that favours actives as a whole. Unmarked numbers belong to inactive results. Cut-off read from the data, not from the text of the source: active = survival enhancement above about 18%; inactive = the rest.

The nature of the assay: compounds raising survival of dissociated human iPSCs – cell-based, ATPlite luminescence, primary screen (AID 602274).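 Note: cells exposed to compounds for 16 hours before the ATP read.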 The settings on record: hiPSC single-cell survival, at 20 µM, stronger effect = higher value, 100% = ROCK inhibitor wells, 0% = DMSO. (In general: In ATP-based viability assays light output follows the ATP content of the culture.)
Turning to `O=S(=O)(/N=C(/Nc1ccccc1)c1ccccc1)c1cccs1`, the survival enhancement is 4%. For the compound `N#C/C(=C(\O)CCl)c1nnc2n1CCCCC2`, the survival enhancement was 2.8%.

As to `CC(C)(C)NC(=O)Cn1nnc(-c2ccccc2Cl)n1`, the survival enhancement was 1%. In the case of `CCn1c(=S)sc2c(=O)n(CC(=O)Nc3cccc(Br)c3)c(C)nc21`, the survival enhancement is -0.2%. The same measure for `CCc1nc2ccccc2n(CCOCCOCCn2c(=O)c(CC)nc3ccccc32)c1=O`: 2.6%; for `CCCOC(=O)CC1C(=O)NCCN1Cc1ccc(F)cc1` (stereo unspecified): 0.4%; for `Cn1c(=O)c2c(nc(Br)n2CCSc2nc3ccccc3o2)n(C)c1=O`: 1.6%. On to `CC(/C=C/c1ccco1)=N/NC(=O)C1COc2ccccc2O1` (stereo unspecified), for which the survival enhancement was -0.2%. As for `COC(=O)c1ccc(NC(=S)Nc2cccc(C)n2)cc1`, the survival enhancement was 0.3%. As to `CCC(Cc1ccccc1)NC(=O)C1CCCCC1` (stereo unspecified), the survival enhancement was -0.3%. Consider `COC(=O)[C@@H]1C[C@H]2CC[C@H](O)C[C@H]2N1Cc1ccc(N2CCN(C)CC2)cc1`, for which the survival enhancement is -2.9%. In the case of `CN(C)C(=O)CCc1ccc2c3c([nH]c2c1)[C@]1(C)[C@@H](C(=O)N2CCCCC2)C[C@H](CC(=O)NCCC2=CCCCC2)C(=O)N1CC3`, the survival enhancement is 1%.

Turning to `O=C1CCC[C@@H]2CC(N3CCCCC3)C[C@@H]3CCN1[C@H]23` (stereo partly specified), the survival enhancement was -1.2%. As for `O=C(c1cccs1)N1C[C@H](n2cc(C3CC3)nn2)[C@@H](O)C[C@@H]1c1ccccc1`, the survival enhancement is -0.3%.

For the compound `CCOC(=O)C1(Cc2cccc(OC)c2)CCCN(S(=O)(=O)c2cccnc2)C1` (stereo unspecified), the survival enhancement was 1.2%. The same measure for `O=C(NCc1cccnc1)c1cc(C2CCCN(C(=O)C3CCCCC3)C2)on1` (stereo unspecified): 0.4%; for `O=C(O)c1ccc([N+](=O)[O-])cc1Sc1ccsc1`: 6.3%. As for `Cc1ccc(Nc2c(O)nc[nH]c2=O)cc1C`, the survival enhancement was 0.4%.

On to `COC(=O)c1ccc(CN2CCCC(C(=O)Nc3cccc(-n4cnnn4)c3)C2)cc1` (stereo unspecified), for which the survival enhancement was 0.6%. As to `CC(C)(C)C(=O)NCCCNc1ccc([N+](=O)[O-])cc1`, the survival enhancement was -0.5%. Take `CC(C)C[C@H](NC(=O)C1CCC(CNC(=O)[C@@H]2CCCN2C(=O)OC(C)(C)C)CC1)C(=O)O` (stereo partly specified): the survival enhancement is 0.8%. On to `O=C(COC(=O)C12CC3CC(CC(O)(C3)C1)C2)NC12CC3CC(CC(C3)C1)C2`, for which the survival enhancement is 4.1%.

In the case of `CCNC(=O)Nc1ccc(S(=O)(=O)Nc2cnc(C)nc2C)cc1`, the survival enhancement was -0.1%. With `Cc1ccc(S(=O)(=O)N2CCN(C(=O)COC(=O)/C=C/c3cccc(Cl)c3)CC2)c(C)c1`, the survival enhancement was -0.9%. With `N=C1C(=O)OCC1c1ccccc1NC(=O)CN1CCCCC1` (stereo unspecified), the survival enhancement is -0.4%. As for `CNC(=O)NC(=O)C(OC(=O)c1cccc(S(=O)(=O)N2CCCCC2)c1)c1ccccc1` (stereo unspecified), the survival enhancement was 0.1%.

Turning to `CCN(CC)c1ccc(NC(=O)c2ccc(=O)[nH]c2)cc1S(=O)(=O)Nc1ccc(OC)cc1`, the survival enhancement is 1.7%. Consider `COC(=O)CCSc1nccn1Cc1ccccc1`, for which the survival enhancement was 0.7%. For the compound `COc1ccc(S(=O)(=O)N(CCCN2CCCC2=O)Cc2cc3c(C)ccc(C)c3[nH]c2=O)cc1`, the survival enhancement is -2.2%. The same measure for `C1=C(N2CCOCC2)/C(=C/c2nc3ccccc3[nH]2)CC1`: 3.5%. On to `CN1CCN(C(=O)c2cnn(-c3ccccc3)c2NC(=O)c2ccc([N+](=O)[O-])cc2)CC1`, for which the survival enhancement was 0.5%. The same measure for `CCCS(=O)(=O)Nc1c(C(=O)O)[nH]c2ccccc12`: 0.3%; for `CCn1c2c(c3ccc(OC)cc31)CCCC2=O`: 0.7%; for `CC(CCc1ccc(O)cc1)NCc1ccc(Cl)cc1Cl` (stereo unspecified): 0.5%.

On to `Cc1ccc(CCN2CC(C(=O)NCCc3ccccc3)CC2=O)cc1` (stereo unspecified), for which the survival enhancement is 0.1%. Regarding `CC(=O)c1ccccc1NC(=O)COC(=O)C1COc2ccccc2O1` (stereo unspecified), the survival enhancement was -0.2%. With `O=C(Nc1ccc(N2CCN(C(=O)c3ccccc3)CC2)c(Cl)c1)c1ncn[nH]1`, the survival enhancement was 0.4%. `Cc1cc(=O)n2nc(N3CCCC(C(=O)NCCC4=CCCCC4)C3)sc2n1` (stereo unspecified): the survival enhancement is 1.7%. For `CCCCN(CCCC)C(=O)CCS(=O)(=O)c1ccc2c(c1)n(C)c(=O)c(=O)n2C`, the survival enhancement was 2.7%.

Take `Cc1cccc([C@@H]2[C@@H]3C(=O)N(Cc4ccccc4)C(=O)[C@@H]3[C@]3(Cc4ccc(Cl)cc4)C(=O)N(c4cccc(Cl)c4)C(=O)N23)c1`: the survival enhancement is -0.6%. For `O=C(Nc1ccccc1N1CCCC1)c1ccc(F)c(S(=O)(=O)N2CCOCC2)c1`, the survival enhancement was -0.3%. Regarding `COc1cccc(OC)c1C(=O)Nc1ccc(Cc2ccncc2)cc1`, the survival enhancement was 0.6%. Take `CCOc1ccc(OCC)c(NC(=O)C(NS(=O)(=O)c2ccc3c(c2)oc(=O)n3C)C(C)C)c1` (stereo unspecified): the survival enhancement was -3.4%. The same measure for `C=CCSc1nc(Cc2ccc(Cl)cc2)nc2ccccc12`: -1.7%; for `Cc1cc2cc3c(cc2nc1SCC(=O)Nc1c(C)cccc1C)CCC3`: -1.9%.

For `c1ccc2cc3c(NCCN4CCOCC4)ccnc3cc2c1`, the survival enhancement was -2.3%. As to `C/C(=N\NS(=O)(=O)c1ccccc1)c1c(O)cc(C)oc1=O`, the survival enhancement was -0.4%. The same measure for `COC(=O)C1=C(Nc2ccc(C)cc2)C=C(C)C(C(=O)OC)C1c1ccc(F)cc1` (stereo unspecified): -0.6%; for `COc1cc(CO)c(C2(CO)CCCC2)cc1OC`: 3.1%.

Regarding `O=C(O)c1ccc(NS(=O)(=O)c2ccc3c(c2)C(=O)c2cc(S(=O)(=O)Nc4ccc(C(=O)O)cc4)ccc2-3)cc1`, the survival enhancement was 4.4%. For the compound `COc1ccc(NC(=O)CC2C(=O)NC3CCCCC3N2C(=O)c2ccc(F)cc2)cc1` (stereo unspecified), the survival enhancement was -0.2%. Consider `O=C(CS(=O)(=O)c1cn(Cc2ccc(Cl)cc2)c2ccccc12)N1CCOCC1`, for which the survival enhancement is 0.6%. Consider `O=c1[nH]cccc1-c1nc2ccccc2n1Cc1ccc(Cl)cc1`, for which the survival enhancement is 1.9%. `C/C(=N\Nc1cccc(C(=O)O)c1)c1ccc2c(c1)Nc1ccccc1S2`: the survival enhancement is -0.6%.

Regarding `Cc1ccc(S(=O)(=O)N2CCOCC2)cc1NC(=O)COC(=O)c1cnccn1`, the survival enhancement is -1.4%. With `C=CC(COCc1ccccc1)N(CC(=O)OC)S(=O)(=O)c1cc(Br)ccc1OC` (stereo unspecified), the survival enhancement is -0.4%.

With `CCN(CC)C(=O)Oc1ccc(OC(=O)N(CC)CC)cc1`, the survival enhancement is -2.3%. Take `O=C(NCC(c1ccco1)N1CCc2ccccc2C1)c1ccccc1Cl` (stereo unspecified): the survival enhancement is -0.3%.

As to `CN(Cc1ccc(C(F)(F)F)cc1)C(=O)[C@H]1O[C@@H](n2cnc3c(N)ncnc32)[C@H](O)[C@@H]1O`, the survival enhancement was 20.3% (active).

On to `C[n+]1ccccc1C1CCCC/C1=N\Nc1ccc([N+](=O)[O-])cc1[N+](=O)[O-]` (stereo unspecified), for which the survival enhancement is -1.7%.

Take `CN(C)N(C)C(=O)C(O)(c1ccccc1)c1ccccc1`: the survival enhancement is -0.9%. On to `CCN(CC(=O)Nc1ccc(Cl)c(S(=O)(=O)N(C)C)c1)Cc1nc2ccccc2c(=O)[nH]1`, for which the survival enhancement is -0.1%. The same measure for `CC(=O)NNC1=Nc2ccccc2N(C)C(C)C1` (stereo unspecified): -0.5%; for `CC(C)C(C)(C#N)NC(=O)CSc1nc2scc(-c3ccccc3)c2c(=O)[nH]1` (stereo unspecified): -0.3%. Take `Cc1nc2ccc(N)nc2nc1C`: the survival enhancement was -2%. The same measure for `O=[n+]1c2c(n([O-])c3cc(Br)ccc31)CCC2`: 3.1%. The same measure for `CC1(C)CC(N(Cc2ccccc2)C(=O)Cc2ccccc2)CCO1` (stereo unspecified): -0.5%; for `O=C(Nc1ccncc1)c1ccccc1[N+](=O)[O-]`: 28.4% (active).

For `Cc1ccc2cccc(S(=O)(=O)N3CCN(c4ccccc4F)CC3)c2n1`, the survival enhancement was 0%.

Turning to `O=C(Nc1ccccc1-c1ccccc1)c1ccccc1[N+](=O)[O-]`, the survival enhancement was 0.6%. Regarding `CCc1nc2ccc(C(=O)N3CCN(S(=O)(=O)CC)CC3)cn2c1N(C=O)CCC(C)C`, the survival enhancement is 0.9%. Regarding `CCN1C[C@@H]2[C@@H]3C(=O)N(C)C(=O)[C@@H]3[C@](C)(C1=O)N2C(=O)c1ccccc1`, the survival enhancement is -1.3%. In the case of `CCC(=NC1CC(C)(C)NC(C)(C)C1)C1=C(O)CC(C)(C)CC1=O`, the survival enhancement is -1.8%. As to `CC1(C)COC(c2cccn2Cc2ccccc2Cl)=N1`, the survival enhancement is 4.1%. Consider `CC(=O)c1cnn(-c2cc(Oc3ccc(F)cc3)ncn2)c1C`, for which the survival enhancement is 2.8%. As to `CC[C@H]1OC(=O)[C@H](C)[C@@H](O[C@H]2C[C@@](C)(OC)[C@@H](O)[C@H](C)O2)[C@H](C)[C@@H](O[C@@H]2O[C@H](C)C[C@H](N(C)C)[C@H]2O)[C@](C)(O)C[C@@H](C)[C@@H]2N[C@@H](COCCOC)O[C@H]([C@H]2C)[C@]1(C)O`, the survival enhancement was 1.7%. As for `CCCCNC(=O)CCn1nc(-c2ccc(Cl)cc2)ccc1=O`, the survival enhancement is 0%. The same measure for `CC(C)CCN1CCN(C/C=C/c2ccco2)CC1CCO` (stereo unspecified): -0.4%; for `CC1CCN(C(=O)/C(=C\c2ccccc2F)NC(=O)c2ccccc2)CC1`: -0.6%; for `O=C(N/N=C1\CCSC1)c1cc(Cl)ccc1O`: 1.9%. On to `O=C(O)c1ccc(-n2cccc2)cc1O`, for which the survival enhancement is -3.7%. The same measure for `CC(=O)Nc1ccccc1C(=O)C(=O)Nc1ccc(F)cc1`: 3.3%; for `O=C(COC(=O)Cn1cnc2ccccc2c1=O)NCC12CC3CC(CC(C3)C1)C2`: -0.2%. Take `OCCC1CN(Cc2ccc3nsnc3c2)CCN1C1CCCC1` (stereo unspecified): the survival enhancement was 1.5%. Regarding `Cc1cccc(-n2c(SCC(N)=O)nc3c(c2=O)C2(CCCCC2)Cc2ccccc2-3)c1`, the survival enhancement is -2.5%. The same measure for `O=C(NCc1nnc(SCC(=O)N2CCCc3ccccc32)o1)c1ccccc1F`: 0.9%.
